Bioassay records from PubChem BioAssay.
Mdm2 MdmX PPI – inhibitors of human Mdm2-MdmX association, primary screen, cell-based, luminescence, split luciferase, SaOS-2, uHTS; 330,000 compounds, 3% hits; inhibition, % at 8 µM; AID 485346, 2010; SaOS-2 split-luciferase Mdm2/MdmX complementation;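 active means inhibition of at least 50% at 8 µM in the primary screen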
Target sequence (O15151 whole entry, looked up): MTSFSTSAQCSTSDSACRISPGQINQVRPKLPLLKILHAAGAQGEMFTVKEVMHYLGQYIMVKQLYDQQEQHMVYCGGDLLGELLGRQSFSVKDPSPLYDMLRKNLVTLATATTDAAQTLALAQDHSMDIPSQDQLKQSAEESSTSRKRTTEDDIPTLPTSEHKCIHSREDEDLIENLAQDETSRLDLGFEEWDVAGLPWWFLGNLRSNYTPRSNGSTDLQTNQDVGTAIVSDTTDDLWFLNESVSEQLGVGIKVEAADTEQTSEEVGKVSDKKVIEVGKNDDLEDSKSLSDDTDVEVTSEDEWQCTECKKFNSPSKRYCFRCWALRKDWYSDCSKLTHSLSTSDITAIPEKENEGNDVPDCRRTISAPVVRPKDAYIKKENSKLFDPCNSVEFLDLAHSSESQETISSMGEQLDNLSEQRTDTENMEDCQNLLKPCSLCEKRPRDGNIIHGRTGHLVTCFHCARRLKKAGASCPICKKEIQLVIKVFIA
Target sequence (Q00987 whole entry, looked up): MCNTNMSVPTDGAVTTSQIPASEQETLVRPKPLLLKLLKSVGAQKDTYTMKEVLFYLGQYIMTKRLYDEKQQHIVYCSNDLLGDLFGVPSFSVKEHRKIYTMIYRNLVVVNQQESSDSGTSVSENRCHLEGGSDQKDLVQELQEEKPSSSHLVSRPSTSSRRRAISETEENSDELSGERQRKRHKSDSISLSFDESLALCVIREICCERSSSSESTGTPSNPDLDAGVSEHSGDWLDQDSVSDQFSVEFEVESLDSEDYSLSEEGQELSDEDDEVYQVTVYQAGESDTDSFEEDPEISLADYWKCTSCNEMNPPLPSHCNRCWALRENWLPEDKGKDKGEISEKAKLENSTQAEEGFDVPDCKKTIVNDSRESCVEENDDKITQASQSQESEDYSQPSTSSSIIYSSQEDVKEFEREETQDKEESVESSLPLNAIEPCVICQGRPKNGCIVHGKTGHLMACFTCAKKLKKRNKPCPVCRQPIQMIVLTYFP
Gli-Sufu block – Gli-Sufu pathway antagonists, primary screen, luciferase luminescence, Sufu-KO-LIGHT cells, uHTS. Sufu-KO-LIGHT fibroblasts, Gli luciferase reporter luminescence. inhibition, % at 5 µM. 340,000 compounds, 0.74% hits. AID 588413, 2011;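 active means inhibition above about 55%, limit read from the data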;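 further: 0% = DMSO-treated cells and 100% = wells with medium but no cells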
697 NFkB inh – inhibitors of PMA/ionomycin-induced NF-kB reporter, 697 cells, primary screen, B-cell NF-kB inhibitor project, cell-based, luminescence, uHTS; 697 B-cell NF-kB luciferase reporter, 16 h; inhibition, % at 4 µM; 330,000 compounds, 0.33% hits; AID 435022, 2010; in the data active means inhibition above about 35%
Jurkat NFkB inh – inhibitors of induced NF-kB luciferase reporter, primary screen, TCR NF-kB activation inhibitor project, cell-based, luminescence, uHTS; 330,000 compounds, 0.53% hits; Jurkat, PMA/ionomycin-induced NF-kB luciferase reporter; inhibition, % at 4 µM; in the data active means inhibition above about 50%
Beta cell apopt – inhibitors of cytokine-induced beta cell apoptosis, primary screen, luminescence | 300,000 compounds, 0.8% hits | AID 435005, 2010 | protection from apoptosis, % (concentration not given with the values) | INS-1E cytokine-induced death, ATP luminescence, 48 h; percent of positive-control rescue, neutral wells zero;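 active means Every replicate reaches about 75%, or at least half do and their mean reaches it too, limit read from the data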;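 further: 0% = cytokine-treated negative control wells and 100% = positive control rescue; higher means more ATP so stronger rescue from cytokine killing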
Mdm2 MdmX conf – Mdm2-MdmX complex disruptors, retested hits, confirmation, luminescence, single concentration | shares compounds with Mdm2 MdmX PPI | Mdm2-MdmX binding, luminescent assay | inhibition, % at 8 µM | 10,000 compounds, 55% hits | AID 489028, 2010; in the data active means inhibition above about 40%
FLuc counter – full-length luciferase signal inhibition, confirmation, counter-screen for Mdm2/MdmX interaction inhibitor project, cell-based, single concentration, SaOS-2. shares compounds with Mdm2 MdmX PPI. SaOS-2 full-length luciferase counterscreen, luminescence. inhibition, % at 8 µM. 6,200 compounds, 77% hits. AID 504607, 2011;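 active means mean inhibition at 8 µM reaching about 37%, which flags the compound as non-specific, limit read from the data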;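 further: p53-null SaOS-2 cells with luciferase driven by a doxycycline-inducible promoter; compound on cells about two nights before reading with doxycycline added after day one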
An asterisk follows results filed as active; nt = no result given. Compounds with a hit are over-represented: about 4% of the library has one in this group of screens.

SMILES | Mdm2 MdmX PPI | Gli-Sufu block | 697 NFkB inh | Jurkat NFkB inh | Beta cell apopt | Mdm2 MdmX conf | FLuc counter
O=C(/C=C/c1ccccc1)NC(=S)Nc1ccc2c3c(cccc13)CC2 | 59* | 2 | 1 | -11 | 13 | 12 | nt
Cc1cccc(C2(c3cccc(C)c3)CC2C(=O)Nc2ccc([N+](=O)[O-])cc2O)c1 (centres undefined) | 90* | 39 | -31 | -1 | nt | 94* | 51*
CCN(CC)CCNC(=O)c1cc2c(s1)-c1ccccc1SC2 | 64* | 13 | -7 | 10 | 41 | 48* | 79*
COc1ccc(NC(=O)c2ccc3c(c2)n(C)c(=O)n3C)cc1 | 52* | 2 | 14 | -5 | nt | 9 | nt
O=c1c2ccccc2oc2cc(-c3ccc4cc[nH]c4c3)ccc12 | -16 | -24 | -98 | 7 | 3 | nt | nt
O=C(CCN1C(=O)/C(=C/c2ccc(F)cc2)SC1=S)Nc1cc([N+](=O)[O-])ccc1O | -38 | 0 | -4 | 0 | 3 | nt | nt
CN1CCN(c2cc(-c3cc(O)c4ncccc4c3)ccn2)CC1 | 60* | 25 | 9 | 14 | 3 | 45* | 20
Cc1cc2oc(=O)cc(C)c2cc1NC(=O)CCl | 58* | -4 | 24 | 2 | -4 | 36 | nt
CCc1ccc(NC(=O)c2cnc(N3CCN(c4ccccn4)CC3)c3ccccc23)cc1 | 64* | 29 | -25 | 24 | 44 | 56* | 60*
CC(C)N1CCC(N2CCN(Cc3ccc(Oc4ncccn4)cc3)CC2CCO)CC1 (centres undefined) | -35 | -2 | 15 | 2 | -5 | nt | nt
C[C@H](CO)N1C[C@H](C)[C@@H](CN(C)Cc2ccc(Cl)c(Cl)c2)Oc2c(NS(=O)(=O)c3ccc(F)cc3)cccc2C1=O | 5 | 0 | 17 | 7 | -18 | nt | nt
COc1ccc(CCN2CC(C(=O)N3CCSCC3)CCC2=O)cc1 (centres undefined) | 30 | 0 | -1 | 10 | -5 | nt | nt
Clc1ccc(-c2c[n+]3c(n2-c2ccccc2)SCC3)cc1 | 22 | 32 | -24 | 15 | 19 | nt | nt
COc1cc2c3nnc(-c4ccc(F)cc4)c-3cn(Cc3cccc(C)c3)c2cc1OC | 97* | 6 | -26 | 6 | 23 | 99* | 87*
Cc1ccc2c(c1)S/C(=C\c1cccc[n+]1C)N2CCO | 5 | 16 | -16 | 26 | 32 | nt | nt
Cc1cc(C)nc(NC(=O)c2cc3ccccc3o2)n1 | -3 | -4 | 17 | -1 | 5 | nt | nt
COc1ccc(/C(N)=N/OC(=O)c2ccc3c(c2)OCO3)cc1OC | 91* | -66 | -134 | -110 | nt | 16 | nt
COc1cc(C(=O)NC(=S)Nc2ccc(NC(=O)c3ccco3)cc2)cc(OC)c1OC | 54* | -1 | 9 | -13 | 15 | 23 | nt
Fc1ccc(Sc2nc(-c3ccccc3)nnc2C(F)(F)F)cc1 | 78* | -7 | 23 | 3 | -12 | 18 | nt
O=C(Nc1nnc(-c2cccs2)o1)c1cccc(Oc2ccccc2)c1 | 55* | 3 | 16 | 1 | 0 | 31 | nt
Clc1ccc(C2=Nn3c(nnc3-c3cc(-c4ccccc4)n[nH]3)SC2)cc1 | 37 | 7 | -13 | -4 | 15 | nt | nt
NC(N)=Nc1nc(-c2ccccc2)c2cc(F)ccc2n1 | 66* | -7 | -15 | 11 | -1 | 60* | 49*
O=[N+]([O-])c1ccc(O)c(/C=N\N=C2c3ccccc3-c3ccccc32)c1 | 93* | 8 | -4 | 10 | 8 | 91* | 46*
CCc1ccc2nc(N(CCCN(C)C)C(=O)c3ccc(S(=O)(=O)N(C)C4CCCCC4)cc3)sc2c1 | 66* | 19 | -8 | -11 | 18 | 48* | 56*
O=C(CSc1nnc2c3ccccc3c3ccccc3c2n1)Nc1ccccc1 | -5 | nt | -53 | -63 | -1 | nt | nt
SMILES | Mdm2 MdmX PPI | Gli-Sufu block | 697 NFkB inh | Jurkat NFkB inh | Beta cell apopt | Mdm2 MdmX conf | FLuc counter
CC(C)CC1(C)NC(=O)N(CC(=O)N2C(C)CCCC2C)C1=O (centres undefined) | -11 | 2 | 7 | 16 | -2 | nt | nt
CCOC(=O)c1ccc(NC(=O)CSc2nc(N3CCOCC3)nc(N3CCOCC3)n2)cc1 | 74* | 9 | -8 | 1 | -3 | 25 | nt
CCN1C(=O)C(=O)c2cc(C)ccc21 | 21 | 41 | 19 | -2 | -3 | nt | nt
C[C@@H]1CN([C@@H](C)CO)C(=O)c2cc(NC(=O)Nc3ccc(F)cc3)ccc2O[C@@H]1CN(C)Cc1ccc(Oc2ccccc2)cc1 | 94* | 17 | 26 | 12 | 59 | 21 | nt
CC(NC(=O)COC(=O)Cc1cccs1)c1ccc(F)cc1 (centres undefined) | nt | -4 | nt | nt | nt | nt | nt
CCCCOc1ccc(-c2c(C#N)c(N)nc(SCC(N)=O)c2C#N)cc1 | 55* | 11 | -7 | -13 | -1 | 20 | nt
CC(C)(C)NC(=O)C(c1ccc(-c2ccccc2)cc1)N(C[C@H]1CC[C@@H]([C@@H]2CC[C@H](CO)O2)O1)C(=O)c1ccc(-c2ccccc2)cc1 (some centres undefined) | 88* | -6 | 14 | nt | nt | 47* | 52*
CC(C)CC(NC(=O)C(CO)NC(=O)C1CCC(=O)N1)C(N)=O (centres undefined) | -22 | 4 | 3 | 3 | -3 | nt | nt
O=C(CCCN1C(=O)/C(=C/c2ccco2)SC1=S)Nc1ccccc1C(=O)O | 20 | 4 | 12 | -2 | -3 | nt | nt
Cc1ccc(C(=O)NC2CCCC2)s1 | 19 | -11 | -10 | 9 | -3 | nt | nt
COc1ccc(C(=O)C(CN2CCOCC2)c2ccccc2)cc1 (centres undefined) | 80* | 14 | -62 | 26 | -36 | 81* | 27
CCCCCCCC[n+]1cccc2c3ccccc3ccc21 | 86* | 90* | 18 | 47 | 108* | 84* | 23
CCn1c(=O)n(CC)c2cc(N3CCCC3)c(NC(=O)c3cc(Br)ccc3OC)cc21 | 75* | 28 | -9 | -1 | 47 | 20 | nt
Cc1cc(C)c(C(=O)/C=C/c2ccc(C(C)C)cc2)c(=O)[nH]1 | 86* | -7 | 25 | 26 | -31 | 97* | 56*
CCOC(=O)c1cc(C(=O)NC(C)c2ccccc2)c(C)[nH]c1=O (centres undefined) | 13 | -3 | 12 | -5 | 7 | nt | nt
COc1ccc(-c2cc3c(=O)n(CC(=O)NC4CCN(Cc5ccccc5)CC4)ncn3n2)cc1 | 69* | 18 | -13 | -5 | 8 | 13 | nt
CC(OC(=O)/C=C/c1ccc2ccccc2n1)C(=O)N(C)c1ccccc1 (centres undefined) | 65* | 4 | -40 | -4 | 2 | 35 | 56*
